We go through 21 compounds from PubChem BioAssay (Tox21).

A short description of experiment [1]: qHTS RealTime-Glo MT Cell Viability Assay in HepG2 cells - 32 hour (AID 1224877). Further: nearly all actives have a fitted effect of over 55% in size. Further: potency means the concentration at half of the fitted maximal effect. The essentials:
(§1)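 HepG2 suspension premixed with RealTime-Glo reagents is plated at 600 cells per well and left 5 h at 37 C/5% CO2. Compounds in DMSO then go in, and bioluminescence reflecting viable cell number is recorded over 40 h.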

Experiment [2] can be described thus: A CellTox Green Cytotoxicity Assay to monitor cytotoxicity in HepG2 cells - 24 hour (AID 1224878). Further: nearly all actives have a fitted effect of over 45% in size. Further: potency means the concentration at half of the fitted maximal effect. The essentials: (§2)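 Cytotoxicity was tracked as dead-cell DNA fluorescence in HepG2 cells treated with test compounds at 37 C; each time-point value comes from one kinetic series spanning 0, 8, 16, 24, 32 and 40 h.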
Experiment [3] is described as follows: A CellTox Green Cytotoxicity Assay to monitor cytotoxicity in HepG2 cells - 40 hour (AID 1224879). Further: nearly all actives have a fitted effect of over 40% in size. Further: potency means the concentration at half of the fitted maximal effect. The essentials:
as §2

Experiment [4] can be described thus: qHTS RealTime-Glo MT Cell Viability Assay in HEK293 cells - 0 hour (AID 1224880). Further: nearly all actives have a fitted effect of over 45% in size. Further: potency means the concentration at half of the fitted maximal effect. On activity change, negative = cytotoxicity: top concentration of the series differs between compounds. The method, boiled down:
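Kinetic, non-lysing viability readout. Seed HEK293 (600/well) with reagent, incubate 5 h at 37 C/5% CO2, pin 23 nL compound in DMSO, incubate at 37 C, read luminescence at 0, 8, 16, 24, 32, 40 h.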
(In general: qHTS replaces the single test concentration by a dilution series.)

Experiment [5] in a line: A CellTox Green Cytotoxicity Assay to monitor cytotoxicity in HEK293 cells - 32 hour (AID 1224881). Further: nearly all actives have a fitted effect of over 40% in size. Further: potency means the concentration at half of the fitted maximal effect. The method, boiled down:
(§3)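 Real-time, in one plate: 600 HEK293 cells/well with dead-cell DNA dye, pinned compound after 5 h, 37 C incubation over 40 h; viable cells give no appreciable fluorescence.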

A short description of experiment [6]: A CellTox Green Cytotoxicity Assay to monitor cytotoxicity in HepG2 cells - 0 hour (AID 1224882). Further: nearly all actives have a fitted effect of over 35% in size. The method, boiled down: as §2
Experiment [7] is described as follows: A CellTox Green Cytotoxicity Assay to monitor cytotoxicity in HepG2 cells - 32 hour (AID 1224883). Further: nearly all actives have a fitted effect of over 50% in size. Further: potency means the concentration at half of the fitted maximal effect. The essentials: as §2
The nature of experiment [8]: A CellTox Green Cytotoxicity Assay to monitor cytotoxicity in HEK293 cells - 8 hour (AID 1224884). Further: nearly all actives have a fitted effect of over 35% in size. Further: potency means the concentration at half of the fitted maximal effect. The essentials: as §3
A short description of experiment [9]: qHTS RealTime-Glo MT Cell Viability Assay in HepG2 cells - 16 hour (AID 1224885). Further: nearly all actives have a fitted effect of over 50% in size. Further: potency means the concentration at half of the fitted maximal effect. The method, boiled down: as §1
Experiment [10] is described as follows: qHTS RealTime-Glo MT Cell Viability Assay in HEK293 cells - 24 hour (AID 1224886). Further: nearly all actives have a fitted effect of over 50% in size. Further: potency means the concentration at half of the fitted maximal effect. On activity change, negative = cytotoxicity: top concentration of the series differs between compounds. The essentials:
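Reads taken at 0, 8, 16, 24, 32 and 40 h from the same wells. HEK293 cells (600/well) carried RealTime-Glo reagents from seeding, with compound added after a 5 h settle at 37 C.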

SMILES strings stand for the structures. A number with no mark means an inactive call. Results filed as inconclusive are left out. Activity calls are given as the source filed them. The call rests on the fitted dose curve; in most records, active means well fitted curve in the direction sought with a large enough effect in the repeat runs; inconclusive means weak or mixed curves; inactive means no such curve, though single readings can be large; an effect the other way counts as inactive or inconclusive.
On the % scale 0 is the no-effect control and ±100 the full control effect.

With `Cn1c(=O)[nH]c2ncn(C)c2c1=O`, the Potency result in [1], in experiment [2], in [3], in experiment [4], in [5] and in experiment [6] was “inactive” throughout. Moreover, the Potency result in experiment [7], in experiment [8], in experiment [9] and in experiment [10] was “inactive” in each case.

For the compound `CCCCNc1ccc(NCCCC)c2c1C(=O)c1ccccc1C2=O`, the activity change, negative = cytotoxic in experiment [1] was -3.72% [at 15.8 µM]; in experiment [9], 0.554% [at 15.8 µM]. For the same compound, the results for the cytotoxicity in experiment [2] and in experiment [6] were -4.17% [at 15.8 µM] and 3.56% [at 15.8 µM], respectively. Further, the cytotoxicity increase in [3] was -3.23% [at 15.8 µM]; in experiment [5] it was -0.0716% [at 15.8 µM]; in [7] it was -3.73% [at 15.8 µM]; in [8], 1.22% [at 15.8 µM]. For the same compound, the activity change, negative = cytotoxicity in [4] is -4.14% [at 15.8 µM]; in experiment [10], -0.0547% [at 15.8 µM].

Take `CN(C[C@@H](CC[N+]12CCC(C3CCCCC3)(CC1)CC2)c1ccc(Cl)c(Cl)c1)C(=O)c1cc(C(F)(F)F)cc(C(F)(F)F)c1`: the Potency in experiment [1] is 24.5 µM (active); in experiment [2] it was 24.5 µM (active); in experiment [3], 24.5 µM (active); in experiment [5] it was 34.7 µM (active); in experiment [7], 24.5 µM (active); in [8], 43.6 µM (active). Further, the Potency in experiment [9] was 21.9 µM (active); in experiment [10], 3.09 µM (active). Further, the Potency entry in experiment [4] and in experiment [6] was “inactive” in each case.

On to `CCC1(C)C(=O)N(Cl)C(=O)N1Cl` (stereo not drawn), for which the Potency entry in experiment [1], in experiment [2], in [3], in [4], in experiment [5] and in experiment [6] was “inactive” throughout. The Potency entry in experiment [7], in experiment [8], in experiment [9] and in experiment [10] was “inactive” each time.

Turning to `O=C1OC2(c3ccccc31)c1ccc(O)c(Br)c1Oc1c2ccc(O)c1Br`, in experiment [1], the Potency result is “inactive”.

Turning to `Oc1ccc(C2(c3ccc(O)c(C4CCCCC4)c3)CCCCC2)cc1C1CCCCC1`, the Potency in experiment [1] was 34.7 µM (active); in [2], 34.7 µM (active); in experiment [3] it was 24.5 µM (active); in experiment [4], 49 µM (active); in experiment [7], 34.7 µM (active); in [9], 38.9 µM (active). Besides, the Potency in experiment [10] was 38.9 µM (active). Besides, the Potency result in experiment [5], in experiment [6] and in [8] was “inactive” each time.

For the compound `O=C1OCc2ccccc21`, the Potency result in [1], in experiment [2], in [3], in experiment [4], in experiment [5] and in experiment [6] was “inactive” in each case. Also, the Potency result in experiment [7], in [8], in [9] and in experiment [10] was “inactive” in each case.

Consider `CN1CC[C@H](c2c(O)cc(O)c3c(=O)cc(-c4ccccc4Cl)oc23)[C@H](O)C1`, for which the Potency entry in [1], in experiment [4], in [5], in [6], in experiment [8] and in experiment [9] was “inactive” each time. Further, the Potency is 0.268 µM (active) in experiment [2], 0.239 µM (active) in experiment [3], 0.213 µM (active) in [7] and 0.151 µM (active) in experiment [10].

Take `CCOC(=O)C1=NN(c2ccc(Cl)cc2Cl)C(C)(C(=O)OCC)C1` (stereo not drawn): the Potency result in experiment [1], in experiment [2], in experiment [3], in experiment [4], in [5] and in experiment [6] was “inactive” each time. For the same compound, the Potency entry in [7], in experiment [8] and in experiment [9] was “inactive” throughout.

As to `COCCC(=O)OC`, the Potency entry in experiment [1], in [2], in [3], in experiment [4], in experiment [5] and in experiment [6] was “inactive” each time. Further, the Potency entry in experiment [7], in [8], in experiment [9] and in experiment [10] was “inactive” throughout.

Consider `C=C(C)C1CCC(C)CC1O` (stereo not drawn), for which the Potency result in [1], in experiment [2], in experiment [3], in experiment [4], in [5] and in [6] was “inactive” each time. Also, the Potency result in experiment [7], in experiment [8] and in [10] was “inactive” in each case.

For the compound `O=c1cc[nH]cc1`, the Potency result in experiment [1], in experiment [2], in experiment [3], in experiment [4], in [5] and in experiment [6] was “inactive” in each case. Moreover, the Potency result in [7], in experiment [8], in [9] and in [10] was “inactive” each time.

On to `COc1cc2ncnc(Nc3cccc(Cl)c3)c2cc1OC`, for which the activity change, negative = cytotoxic in [1] was 8.78% [at 15.8 µM]; in [9], -11.4% [at 15.8 µM]. Also, the values for the cytotoxicity in experiment [2] and in [6] were -17.9% [at 15.8 µM] and -14.6% [at 15.8 µM], respectively. Moreover, the cytotoxicity increase in experiment [3] was -19.3% [at 15.8 µM]; in experiment [5], 0.0774% [at 15.8 µM]; in experiment [7] it was -17.4% [at 15.8 µM]; in experiment [8] it was -7.13% [at 15.8 µM]. In addition, the activity change, negative = cytotoxicity in [4] is -2.52% [at 15.8 µM]; in experiment [10], -2.37% [at 15.8 µM].

Regarding `CC/C=C\C/C=C\C/C=C\CCCCCCCC(=O)OC`, the Potency result in experiment [1], in experiment [2], in experiment [3], in experiment [4], in experiment [5] and in experiment [6] was “inactive” in each case. In addition, the Potency result in experiment [7], in [8], in experiment [9] and in experiment [10] was “inactive” in each case.

Regarding `CCc1c(C)cc(N)c(CC)c1N`, the Potency result in experiment [1], in experiment [2], in experiment [3], in [4], in experiment [5] and in experiment [6] was “inactive” each time. Moreover, the Potency entry in experiment [7], in experiment [8], in [9] and in experiment [10] was “inactive” throughout.

As to `CCSCC`, the Potency entry in [1], in experiment [2], in [3], in experiment [4], in experiment [5] and in experiment [6] was “inactive” each time. Besides, the Potency entry in [7], in [8], in [9] and in experiment [10] was “inactive” in each case.

`C=C[Si](C)(C)Cl`: the activity change, negative = cytotoxic in [1] was 9.18% [at 6.97 µM]. Further, the cytotoxicity is -14.5% [at 6.97 µM] in experiment [2] and -6.72% [at 6.97 µM] in experiment [6]. The cytotoxicity increase is -18.2% [at 6.97 µM] in experiment [3], -7.47% [at 6.97 µM] in [5], -16.4% [at 6.97 µM] in [7] and -2.48% [at 6.97 µM] in experiment [8]. Besides, the activity change, negative = cytotoxicity in experiment [4] is -5.88% [at 6.97 µM]; in experiment [10] it was -3.65% [at 6.97 µM].

As for `CC(CC(C)(C)C)CC(C)(C)CC(C)(C)C` (stereo not drawn), the Potency result in [1], in experiment [2], in experiment [3], in experiment [4], in experiment [5] and in [6] was “inactive” each time. Also, the Potency entry in [7], in experiment [8], in experiment [9] and in experiment [10] was “inactive” throughout.

In the case of `C=CC(C)(C)O`, the Potency result in [1], in [2], in experiment [3], in experiment [4], in [5] and in experiment [6] was “inactive” each time. For the same compound, the Potency entry in experiment [7], in [8], in experiment [9] and in [10] was “inactive” throughout.

For `CCCCCCCCCCCCS(=O)(=O)Cl`, the activity change, negative = cytotoxic was 9.6% [at 15.8 µM] in experiment [1] and 1.02% [at 15.8 µM] in [9]. Moreover, the cytotoxicity in [2] is -12.5% [at 15.8 µM]; in experiment [6], -7.13% [at 15.8 µM]. Further, the cytotoxicity increase in experiment [3] is -19.9% [at 15.8 µM]; in [5], -1.06% [at 15.8 µM]; in experiment [7], -17.3% [at 15.8 µM]; in [8], -0.511% [at 15.8 µM]. Further, the activity change, negative = cytotoxicity is -1.06% [at 15.8 µM] in experiment [4] and 12.2% [at 15.8 µM] in experiment [10].

With `CCC(=O)OC/C=C(\C)CCC=C(C)C`, the Potency entry in experiment [1], in experiment [2], in experiment [3], in experiment [4], in experiment [5] and in experiment [6] was “inactive” throughout. For the same compound, the Potency result in experiment [7], in [8], in experiment [9] and in experiment [10] was “inactive” in each case.
